Assay outcomes: PubChem, National Center for Advancing Translational Sciences (NCATS)
D1 ag = Allosteric Agonists of the Human D1 Dopamine Receptor: qHTS; 360,000 compounds, 1% hits; HEK293 T-REx D1 cells, calcium flux, agonist mode; activation, % at 2 µM; AID 504660, 2011; in the data active = activation above about 30%; also: 0% is about no effect
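Inducible HEK293 T-REx D1 cells, force-coupled to calcium signalling, were plated at 4000 cells/well with tetracycline and held overnight at 30 C. After no-wash calcium dye loading, compound-evoked calcium rise over 180 s flagged agonists.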
D1 antag = Antagonist of Human D 1 Dopamine Receptor: qHTS; HEK293 TREx D1 cells, calcium flux, dopamine EC80; stronger effect = lower value; activity change, negative = inhibition, % at 10 µM; 360,000 compounds, 3.2% hits; in the data active = activity change below about -30%; also: % is scaled to controls: 0 for no effect and ±100 for the full control effect
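Allosteric or orthosteric antagonism assessed as attenuation of the calcium response to EC80 dopamine, added 180 s after compound, in induced HEK293 Trex D1 cells loaded with no-wash calcium dye.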
D1 PAM = Potentiators of Human D1 Dopamine Receptor: qHTS; D(1A) dopamine receptor (Homo sapiens), P21728; HEK293 TREx D1 cells, calcium flux, dopamine EC20 potentiation; potentiation, % at 10 µM; 360,000 compounds, 0.036% hits; in the data active = potentiation above about 30%; also: 0% is about no effect
TRHR agonist-1 = qHTS for Small Molecule Agonists and Allosteric Enhancers of Human TRH Receptor: Primary Screen for Agonists | Thyrotropin-releasing hormone receptor (Homo sapiens), P34981 | TRHR cells, calcium flux fluo-8, FDSS agonist mode | activation, % at 2 µM | 360,000 compounds, 0.18% hits | AID 493084, 2011; in the data active = activation above about 30%; also: 0% is about no effect
Target sequence (P34981 whole entry, looked up): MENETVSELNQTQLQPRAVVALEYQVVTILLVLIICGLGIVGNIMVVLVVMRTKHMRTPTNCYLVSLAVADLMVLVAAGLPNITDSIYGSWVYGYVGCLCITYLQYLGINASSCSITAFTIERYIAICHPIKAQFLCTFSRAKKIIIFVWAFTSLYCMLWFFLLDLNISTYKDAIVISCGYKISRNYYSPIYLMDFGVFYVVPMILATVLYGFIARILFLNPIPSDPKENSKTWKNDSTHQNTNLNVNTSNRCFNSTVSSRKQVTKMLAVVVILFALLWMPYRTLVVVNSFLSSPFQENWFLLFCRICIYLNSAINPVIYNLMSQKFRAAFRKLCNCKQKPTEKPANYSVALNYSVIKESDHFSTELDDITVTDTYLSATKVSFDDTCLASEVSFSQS
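Steps: seed TRHR cells overnight; add fluo-8 no-wash Ca dye, RT 30 min–1.5 h; record 10 s baseline; pin-transfer compounds; monitor fluorescence 1 cycle/s for the agonist window. Calcium increases flag candidate agonists.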
TRHR enhancer-1 = qHTS for Small Molecule Agonists and Allosteric Enhancers of Human TRH Receptor: Primary Screen for Enhancers; Thyrotropin-releasing hormone receptor (Homo sapiens), P34981; TRHR cells, fluo-8 calcium fluorescence, EC20 TRH enhancement; enhancement, % at 2 µM; 360,000 compounds, 0.66% hits; in the data active = enhancement above about 30%; also: 0% is about no effect
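Enhancer read-out: after compound pinning and an initial kinetic agonist-mode read, an EC20 of TRH (10 nM final) was injected and fluo-8 calcium signal (Ex 480/Em 530) followed at 1 s/cycle for 100 cycles in TRHR-expressing cells.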
TRHR enhancer-2 = qHTS for Small Molecule Agonists and Allosteric Enhancers of Human TRH Receptor: Confirmation Screen for Enhancers. 970 tested, under 10 active. TRH receptor cell assay, enhancer confirmation qHTS. activity change, negative = inhibition, % at 46.1 µM. shares compounds with TRHR enhancer-1;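 also: compound effect scored on response to added TRH at EC20 of 10 nM; 0% is about no effect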
TRHR agonist-2 = qHTS for Small Molecule Agonists and Allosteric Enhancers of Human TRH Receptor: Confirmation Screen for Agonists; AID 493078, 2011; Potency, µM (titrated, usually from 46.1 µM), inactives show top-dose activation, actives largely listed as activators; TRHR-expressing cells, agonist activation read-out; 970 compounds, 8% hits; shares compounds with TRHR enhancer-1; also: potency is read from the fitted curve at half-maximal effect; 0% is about no effect; nearly all actives have a fitted effect of over 75% in size
An asterisk follows results filed as active; ? = inconclusive; . = no result given. An excerpt weighted towards active compounds, which were near 4.7% of everything screened. Unless noted, calls follow the shape of the dose curve; as a rule, active = well fitted curve in the direction sought with a large enough effect; inconclusive = small, poorly fitted or top-dose-only effect, or another doubt; inactive = no such curve, though single readings can be large; an effect the other way counts as inactive or inconclusive.

SMILES	D1 ag	D1 antag	D1 PAM	TRHR agonist-1	TRHR enhancer-1	TRHR enhancer-2	TRHR agonist-2
O=C(NCc1ccccc1Cl)NCc1ccccc1Cl	0	-10	2	0	-3	.	.
O=C(NC1CC(=O)N(c2ccc(F)cc2)C1)c1cc2ccccc2o1 (configuration not stated)	2	.	4	0	-3	.	.
Cc1ccc2oc(=O)c3cc(C(=O)Nc4ccccc4C(N)=O)sc3c2c1	1	1	-1	0	22	.	.
CCc1ccccc1Nc1nc(N)nc(CSCC(=O)Nc2ccc(C)c(C)c2)n1	-1	11	2	-1	1	.	.
COC(=O)c1ccccc1NC(=O)Cn1nc(C(F)(F)F)c2c1CCCC2	26	9	-1	0	57*	-12	4%
COc1ccc(Nc2nc3ccc(Cl)cc3n3nnnc23)cc1OC	1	-15	-2	1	0	.	.
COc1cc(/C=C2\SC(=S)N(N(C)c3ccccc3)C2=O)ccc1O	26	1	-3	36*	-2	-11	?
Cc1ccc(S(=O)(=O)N2CCC(C(=O)OCC(=O)N(C)C3CCS(=O)(=O)C3)CC2)cc1C (configuration not stated)	1	1	-5	0	-1	.	.
C#Cc1nc(Nc2cccc(Cl)c2)nc(NC2CCCC2)n1	2	-20	0	-1	-1	.	.
CN1CC(=O)N/C1=N\C(=O)Nc1ccc(O)cc1	4	2	2	1	54*	-3	-1%
CCOC(=O)c1cc(-c2csc(-c3ccc(C(C)(C)C)cc3)n2)on1	5	-17	-8	0	44*	7	2%
Cc1[nH]nc2c1C(c1c[nH]c3ccccc13)C(C#N)=C(N)O2 (configuration not stated)	5	-4	-5	0	51*	0	1%
Cc1cccc(-c2noc(CNC(=O)c3ccccc3Br)n2)c1	10	-4	-3	0	5	.	.
CCc1cccc(NC(=O)c2cn3c4c(ccc(Cl)c4c2=O)OC(C)C3)c1 (configuration not stated)	0	2	6	2	3	.	.
CC1CCN(CCOc2ccccc2-c2ccccc2)CC1	2	-18	-6	0	10	.	.
CCN1CCN(c2ccc(S(=O)(=O)N3CCCCC3)cc2NC(=O)COc2cc(C)ccc2Cl)CC1	11	8	2	1	4	.	.
COc1ccc(CNC(=O)c2ccc3c(c2)N(Cc2ccccc2F)C(=O)c2ccccc2S3=O)cc1 (configuration not stated)	1	-29	1	0	-9	.	.
COc1cc(C(=O)Nc2cccc(-c3cn4cccnc4n3)c2)cc(OC)c1OC	2	-2	0	0	63*	10	0%
CS(=O)(=O)Nc1ccc(C(=O)NCc2ccccn2)cc1	6	15	-9	0	1	.	.
Cc1cccc(C)c1NC(=S)N1CCC(c2ccccc2)C1 (configuration not stated)	1	7	-1	1	49*	-15	0%
N#CN1CCC(NC(=O)c2cccc(F)c2)CC1	2	8	-3	1	-10	.	.
COc1cc(C2c3c(-c4c(C)cc(C)cc4O)n[nH]c3C(=O)N2Cc2ccco2)cc(OC)c1OC (configuration not stated)	2	5	1	-1	-5	.	.
Cc1ccccc1NS(=O)(=O)c1cccc2nonc12	0	2	-2	0	19	.	.
COc1cc(O)c(C(CC(=O)N2CCCC2)c2cc(OC)c(OC)c(OC)c2)c(OC)c1 (configuration not stated)	0	2	-9	-1	49*	-3	7%
Cc1c2ccccc2nc2c(F)c(NCCO)c(F)c(F)c12	29	5	-5	37*	11	8	16µM*
SMILES	D1 ag	D1 antag	D1 PAM	TRHR agonist-1	TRHR enhancer-1	TRHR enhancer-2	TRHR agonist-2
O=C(N/N=C/c1cc(Cl)cc(Cl)c1O)c1ccncc1	68*	0	2	40*	12	?	21µM*
COc1ccc(S(=O)(=O)N2CCN(c3ccc4nnc(-c5ccccc5)n4n3)CC2)cc1	1	-4	0	0	48*	4	-1%
Cc1cccc(C(=O)Nc2nnc(S(=O)(=O)N(C)c3ccccc3C)s2)c1	3	1	0	0	1	.	.
COCCOC(=O)C1=C(C)N(c2ccccc2)C(=O)NC1c1cccc([N+](=O)[O-])c1 (configuration not stated)	0	-7	-3	-1	50*	-19	0%
COc1cc(NC(=O)COc2cccc(OC)c2)cc(OC)c1	0	-14	-7	0	-2	.	.
O=C(CC1CCCCC1)OCn1nnc2ccccc2c1=O	2	-16	-1	0	2	.	.
Cc1cc2c(cc1S(=O)(=O)N(CCN(C)C)Cc1ccccc1)OCC(=O)N2	10	-15	-3	1	0	.	.
Cc1ccc(-n2c(C)n[nH]c2=S)cc1C	3	9	-9	0	45*	-7	-1%
O=C(CSc1nnc(-c2ccc(Cl)cc2)n1-c1ccc(Cl)cc1)N/N=C/c1ccco1	1	-2	-4	-1	48*	13	0%
CCc1cc(CN2CCOCC2)c(NC(=O)c2ccccc2)s1	0	-12	-3	1	64*	-8	1%
C#CCn1cccc(C(=O)Nc2ccc(OC)cc2)c1=O	2	3	-3	0	45*	-3	-1%
Cc1cccc(S(=O)(=O)Nc2nc3ccccc3nc2Nc2ccc3c(c2)OCO3)c1	20	-11	-6	0	44*	-10	2%
c1ccc(-c2cn3nc(-c4ccccc4)c(-c4ccccc4)nc3n2)cc1	73*	5	-6	50*	-7	6	21µM*
CCc1c(-c2ccccc2)nc2ccccc2c1C(=O)NC(C)c1ccccc1 (configuration not stated)	2	4	0	0	-6	.	.
O=C(Nc1ccccc1C(=O)O)c1cc(S(=O)(=O)N2CCOCC2)c(Br)s1	7	10	6	-1	45*	4	-1%
